A short description of the assay: NCI Yeast Anticancer Drug Screen. Data for the sgs1 strain (AID 173).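 Also: 0% = growth of vehicle-only control cultures.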 Conditions: S. cerevisiae sgs1 mutant, stronger effect = higher value. The protocol:
Growth inhibition of yeast strains with defined genetic alterations is measured as a screen for potential anti-cancer activity. Selected strains with alterations in DNA damage repair or cell cycle control were exposed to compounds and growth inhibition was measured relative to vehicle treated controls. The strain used in this assay is sgs1

The structures appear in SMILES notation. About 79,000 compounds went through this panel and 15% of them were active in at least one assay; those are over-represented in the sample as a whole. A number with no mark means an inactive call. Active and inactive are the calls of the source. Rule as the data show it: active = growth inhibition above about 70%; inactive = the rest.

`Cc1cccc2c1C1c3c(C)cccc3C(CC(=O)O)CC1CC2` (stereo not given): the growth inhibition by setting is: (at 1.2 µM) 10%; (at 3.7 µM) 75% (active); (at 11.0 µM) 98% (active); (at 33.0 µM) 96% (active); (at 100.0 µM) 92% (active).

Take `Nc1cc(Cl)ccc1Nc1ccccc1`: the growth inhibition by setting is: (at 1.2 µM) -53%; (at 3.7 µM) -36%; (at 11.0 µM) -35%; (at 33.0 µM) 4%; (at 100.0 µM) 89% (active).

As for `CC(C)C(c1ccccc1)c1ccccc1`, the growth inhibition is, setting by setting: (at 1.2 µM) -1%; (at 3.7 µM) -3%; (at 11.0 µM) -3%; (at 33.0 µM) -3%; (at 100.0 µM) 99% (active).

Consider `CS(=O)(=O)O.[Ag]`, for which the growth inhibition runs as follows: (at 1.2 µM) 89% (active); (at 3.7 µM) 100% (active); (at 11.0 µM) 100% (active); (at 33.0 µM) 100% (active); (at 100.0 µM) 98% (active).

On to `S=C(NCc1ccccn1)N/N=C/c1ccccn1`, for which the growth inhibition is 99% (active) (at 1.2 µM); 98% (active) (at 3.7 µM); 98% (active) (at 11.0 µM); 99% (active) (at 33.0 µM); 99% (active) (at 100.0 µM).

Consider `O=C(O)c1ccccc1C(=O)OC1CCc2ccccc2C1` (stereo not given), for which the growth inhibition (at 1.2 µM) was -4%; the growth inhibition (at 3.7 µM) is -4%; the growth inhibition (at 11.0 µM) was -3%; the growth inhibition (at 33.0 µM) is 14%; the growth inhibition (at 100.0 µM) is 45%.

Regarding `CC1=CC(=C(c2ccc(N)c(C)c2)c2ccc(N)c(C)c2)C=CC1=N`, the growth inhibition is 5% (at 1.2 µM); 19% (at 3.7 µM); 18% (at 11.0 µM); 51% (at 33.0 µM); 95% (active) (at 100.0 µM).

Regarding `CCCCS/C(=C(/C#N)C(N)=O)c1cc2c([nH]1)CCCC2`, the growth inhibition is, setting by setting: (at 1.2 µM) 12%; (at 3.7 µM) 17%; (at 11.0 µM) 18%; (at 33.0 µM) 22%; (at 100.0 µM) 72% (active).

Source of the values: PubChem BioAssay (NCI).
